# Measurements: the supplement of paper PMC6089552
# About 300 (9.4%) of roughly 3,200 compounds showed activity. This excerpt belongs to a sample that is enriched for actives. Values without a mark were called inactive.
# System: A673/TR/shEF
# Assay: cell viability (LOESS-normalised, relative to median of negative controls) (log2 ratio); higher = more viable cells (less compound effect), active = hit call of the paper (over 3 MAD below the median)
# Settings: treatment time: 72 h
# Outline: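 A673/TR/shEF Ewing sarcoma cells were plated at 1,500 per well in 384-well plates and cultured with or without doxycycline, added 24 h before compounds, to induce EWS-FLI1 shRNA knockdown. Library compounds at two or more concentrations, alongside DMSO controls, were applied for three days. Cell viability was measured by CellTiter-Glo luminescence on an Envision reader. Readings were LOESS-corrected per plate, divided by the median of negative controls and log2-transformed, and hits were wells lying at least three median absolute deviations from the median of all screened wells.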
# [1] = 0.25 µM, library screen: screen1, EWS-FLI1 expression: high (no doxycycline)
# [2] = 0.25 µM, library screen: screen1, EWS-FLI1 expression: low (doxycycline-induced shRNA knockdown)
# [3] = 2.5 µM, library screen: screen1, EWS-FLI1 expression: high (no doxycycline)
# [4] = 2.5 µM, library screen: screen1, EWS-FLI1 expression: low (doxycycline-induced shRNA knockdown)
# [5] = 0.103 µM, library screen: screen3, EWS-FLI1 expression: high (no doxycycline)
# [6] = 0.103 µM, library screen: screen3, EWS-FLI1 expression: low (doxycycline-induced shRNA knockdown)
# [7] = 0.308 µM, library screen: screen3, EWS-FLI1 expression: high (no doxycycline)
# [8] = 0.308 µM, library screen: screen3, EWS-FLI1 expression: low (doxycycline-induced shRNA knockdown)
# [9] = 0.926 µM, library screen: screen3, EWS-FLI1 expression: high (no doxycycline)
# [10] = 0.926 µM, library screen: screen3, EWS-FLI1 expression: low (doxycycline-induced shRNA knockdown)
# [11] = 2.8 µM, library screen: screen3, EWS-FLI1 expression: high (no doxycycline)
# [12] = 2.8 µM, library screen: screen3, EWS-FLI1 expression: low (doxycycline-induced shRNA knockdown)
# [13] = 8.3 µM, library screen: screen3, EWS-FLI1 expression: high (no doxycycline)
# [14] = 8.3 µM, library screen: screen3, EWS-FLI1 expression: low (doxycycline-induced shRNA knockdown)
# [15] = 25 µM, library screen: screen3, EWS-FLI1 expression: high (no doxycycline)
# [16] = 25 µM, library screen: screen3, EWS-FLI1 expression: low (doxycycline-induced shRNA knockdown)
# [17] = 0.25 µM, library screen: screen2, EWS-FLI1 expression: high (no doxycycline)
# [18] = 0.25 µM, library screen: screen2, EWS-FLI1 expression: low (doxycycline-induced shRNA knockdown)
# [19] = 2.5 µM, library screen: screen2, EWS-FLI1 expression: high (no doxycycline)
# [20] = 2.5 µM, library screen: screen2, EWS-FLI1 expression: low (doxycycline-induced shRNA knockdown)
# [21] = 0.025 µM, library screen: screen1, EWS-FLI1 expression: high (no doxycycline)
# [22] = 0.025 µM, library screen: screen1, EWS-FLI1 expression: low (doxycycline-induced shRNA knockdown)
# [23] = 25 µM, library screen: screen1, EWS-FLI1 expression: high (no doxycycline)
# [24] = 25 µM, library screen: screen1, EWS-FLI1 expression: low (doxycycline-induced shRNA knockdown)
smiles,measurement,setting,value
Cc1nc2ccc(NC(=S)N3CCCC3)cc2nc1C,cell viability (log2),[1],-0.0193
same,cell viability (log2),[2],0.0405
same,cell viability (log2),[3],0.0212
same,cell viability (log2),[4],0.0752
CC1=C(C(=O)Nc2cccc(Cl)c2)C(c2cccs2)NC(=S)N1 (stereo unspecified),cell viability (log2),[1],0.0938
same,cell viability (log2),[2],0.0927
same,cell viability (log2),[3],0.145
same,cell viability (log2),[4],0.108
O=C(Nc1cccc(Cl)c1)/C(=C\c1ccco1)NC(=O)c1cccs1,cell viability (log2),[1],-0.0172
same,cell viability (log2),[2],0.0581
same,cell viability (log2),[3],0.0419
same,cell viability (log2),[4],0.0226
Cc1cn2c(=O)c3ccccc3nc2nc1Nc1ccccc1C(=O)O,cell viability (log2),[1],0.138
same,cell viability (log2),[2],0.0987
same,cell viability (log2),[3],0.0749
same,cell viability (log2),[4],0.0532
O=C1C=CC2=C3c4cc(O)c(O)cc4CC3(O)COC2=C1 (stereo unspecified),cell viability (log2),[1],0.163
same,cell viability (log2),[2],0.195
same,cell viability (log2),[3],0.225
same,cell viability (log2),[4],0.28
COc1ccc(C2COc3c(ccc(O)c3OC)C2)c(OC)c1O (stereo unspecified),cell viability (log2),[1],0.108
same,cell viability (log2),[2],0.0205
same,cell viability (log2),[3],0.0667
same,cell viability (log2),[4],-0.00772
COc1cc(OC)c2c(=O)c(-c3ccccc3)coc2c1,cell viability (log2),[1],0.0176
same,cell viability (log2),[2],0.0621
same,cell viability (log2),[3],0.0815
same,cell viability (log2),[4],0.1
COc1cc2ncnc(Nc3ccc(F)c(Cl)c3)c2cc1OCCCN1CCOCC1,cell viability (log2),[5],0.066
same,cell viability (log2),[6],0.0855
same,cell viability (log2),[7],0.103
same,cell viability (log2),[8],0.0493
same,cell viability (log2),[9],0.114
same,cell viability (log2),[10],0.0535
same,cell viability (log2),[11],0.136
same,cell viability (log2),[12],0.0991
same,cell viability (log2),[13],0.00987
same,cell viability (log2),[14],0.0751
same,cell viability (log2),[15],-0.0152
same,cell viability (log2),[16],0.0721
CS(=O)(=O)CCNCc1ccc(-c2ccc3ncnc(Nc4ccc(OCc5cccc(F)c5)c(Cl)c4)c3c2)o1,cell viability (log2),[5],0.145
same,cell viability (log2),[6],0.0528
same,cell viability (log2),[7],0.146
same,cell viability (log2),[8],0.112
same,cell viability (log2),[9],0.139
same,cell viability (log2),[10],0.114
same,cell viability (log2),[11],0.0651
same,cell viability (log2),[12],0.113
same,cell viability (log2),[13],0.0899
same,cell viability (log2),[14],0.0389
same,cell viability (log2),[15],0.0387
same,cell viability (log2),[16],0.0962
C=CC(=O)Nc1cc2c(Nc3ccc(F)c(Cl)c3)ncnc2cc1OCCCN1CCOCC1,cell viability (log2),[5],0.0394
same,cell viability (log2),[6],0.0254
same,cell viability (log2),[7],-0.016
same,cell viability (log2),[8],0.0224
same,cell viability (log2),[9],-0.0215
same,cell viability (log2),[10],-0.0107
same,cell viability (log2),[11],-0.0981
same,cell viability (log2),[12],-0.0776
same,cell viability (log2),[13],-0.188 (active)
same,cell viability (log2),[14],-0.0307
same,cell viability (log2),[15],-0.199 (active)
same,cell viability (log2),[16],-0.281 (active)
COc1cc2c(Nc3ccc(Br)cc3F)ncnc2cc1OCC1CCN(C)CC1,cell viability (log2),[5],-0.0043
same,cell viability (log2),[6],0.0398
same,cell viability (log2),[7],-0.0447
same,cell viability (log2),[8],0.068
same,cell viability (log2),[9],0.0443
same,cell viability (log2),[10],0.0503
same,cell viability (log2),[11],-0.0379
same,cell viability (log2),[12],0.00456
same,cell viability (log2),[13],-0.00527
same,cell viability (log2),[14],-0.0123
same,cell viability (log2),[15],-0.0986
same,cell viability (log2),[16],-0.0825
CN(C)C/C=C/C(=O)Nc1cc2c(Nc3ccc(F)c(Cl)c3)ncnc2cc1O[C@H]1CCOC1,cell viability (log2),[5],-0.033
same,cell viability (log2),[6],0.00738
same,cell viability (log2),[7],-0.0507
same,cell viability (log2),[8],-0.00854
same,cell viability (log2),[9],0.0161
same,cell viability (log2),[10],-0.000186
same,cell viability (log2),[11],0.00307
same,cell viability (log2),[12],-0.0241
same,cell viability (log2),[13],-0.0486
same,cell viability (log2),[14],-0.0662
same,cell viability (log2),[15],-1.35 (active)
same,cell viability (log2),[16],-1 (active)
COc1cc2c(N3CCN(C(=O)Nc4ccc(OC(C)C)cc4)CC3)ncnc2cc1OCCCN1CCCCC1,cell viability (log2),[5],-0.0129
same,cell viability (log2),[6],-0.0538
same,cell viability (log2),[7],-0.0428
same,cell viability (log2),[8],-0.0392
same,cell viability (log2),[9],-0.0343
same,cell viability (log2),[10],-0.0604
same,cell viability (log2),[11],0.0597
same,cell viability (log2),[12],0.0175
same,cell viability (log2),[13],0.0441
same,cell viability (log2),[14],0.0441
same,cell viability (log2),[15],-0.0915
same,cell viability (log2),[16],0.0601
CCCCCCCCCCCCCCCC(=O)NCC(COP(=O)([O-])OCC[N+](C)(C)C)OCC (stereo unspecified),cell viability (log2),[17],0.198
same,cell viability (log2),[18],0.0364
same,cell viability (log2),[19],0.0761
same,cell viability (log2),[20],-0.0192
COc1ccc(C(=O)c2ccccc2)c(O)c1O,cell viability (log2),[1],0.123
same,cell viability (log2),[2],0.143
same,cell viability (log2),[3],0.244
same,cell viability (log2),[4],0.216
COc1ccc2c(c1)c(CC(=O)Nc1ccc(NC(C)=O)cc1)c(C)n2C(=O)c1ccc(Cl)cc1,cell viability (log2),[17],-0.0274
same,cell viability (log2),[18],0.0874
same,cell viability (log2),[19],0.0757
same,cell viability (log2),[20],0.214
CCCN(CCC)CCc1cccc2c1CC(=O)N2,cell viability (log2),[17],-0.0806 (active)
same,cell viability (log2),[18],-0.203 (active)
same,cell viability (log2),[19],-3.18 (active)
same,cell viability (log2),[20],-2.79 (active)
CCN1C(=O)/C(=C/c2c(N3CCN(C)CC3)nc3ccccn3c2=O)SC1=S,cell viability (log2),[1],0.0782
same,cell viability (log2),[2],0.0798
same,cell viability (log2),[3],0.126
same,cell viability (log2),[4],0.0777
COc1ccc(-c2nn(-c3ccccc3)cc2C=O)cc1[N+](=O)[O-],cell viability (log2),[1],0.000395
same,cell viability (log2),[2],0.0393
same,cell viability (log2),[3],0.0878
same,cell viability (log2),[4],0.0816
O=C(Nc1ccccn1)c1cc(-c2ccccc2)nc2ccccc12,cell viability (log2),[1],0.083
same,cell viability (log2),[2],-0.00975
same,cell viability (log2),[3],0.0888
same,cell viability (log2),[4],-0.0311
C=C(c1ccccc1)c1cc(O)c(OC)cc1O,cell viability (log2),[1],-0.0139
same,cell viability (log2),[2],-0.00424
same,cell viability (log2),[3],0.0356
same,cell viability (log2),[4],0.0603
Cc1cc2ncc(-c3ccccc3)nc2cc1C,cell viability (log2),[21],0.21
same,cell viability (log2),[22],0.0761
same,cell viability (log2),[1],0.265
same,cell viability (log2),[2],0.0996
same,cell viability (log2),[3],-0.0894 (active)
same,cell viability (log2),[4],0.141
same,cell viability (log2),[23],-0.147 (active)
same,cell viability (log2),[24],0.0902
COc1ccccc1N(C(N)=O)c1nc(-c2cccnc2)nc2ccccc12,cell viability (log2),[17],0.155
same,cell viability (log2),[18],0.0439
same,cell viability (log2),[19],0.275
same,cell viability (log2),[20],0.0633
COc1cc2ncc(-c3ccccc3)nc2cc1OC,cell viability (log2),[21],0.165
same,cell viability (log2),[22],-0.00441
same,cell viability (log2),[1],0.202
same,cell viability (log2),[2],0.0199
same,cell viability (log2),[17],0.139
same,cell viability (log2),[18],0.0671
same,cell viability (log2),[3],-0.0715
same,cell viability (log2),[4],0.188
same,cell viability (log2),[19],0.212
same,cell viability (log2),[20],0.201
same,cell viability (log2),[23],-0.157 (active)
same,cell viability (log2),[24],0.175
